# According to PubChem BioAssay AID1053188 (Broad Institute, 2014):
# Hit rate of the full screen: of about 83,000 compounds, about 780 (0.94%) were called active. The full list was thinned out, with actives kept by preference. Values without a mark were called inactive.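 Rule for the calls: active = mean inhibition of at least 50% with a set share of replicates also reaching that level; inconclusive = no clear call, values can overlap the other calls; inactive = the rest.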
# Experiment: CD40 pathway blockade in BL2 B cells – cell-based, luciferase reporter, single point, primary screen (AID 1053188);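 note: 0% = neutral control wells and 100% = IKK inhibitor VII at 50 µM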
# Conditions: BL2 NF-kB luciferase reporter, CD40L-induced, 4 h, active compounds read high; at 10 µM unless noted
row,Structure (SMILES),inhibition
1,CC(=O)Nc1cccc(C(=O)OCC(=O)NCc2cc(C)c(O)c(C)c2)c1,-53.4%
2,COc1ccc(CNC(=O)CN2CCC(n3nnc4cc(F)ccc43)CC2)cc1,-0.322%
3,Cc1nnc(CN(C)Cc2cn[nH]c2-c2ccc(-c3ccccc3)cc2)o1,-39%
4,CSCCC(NC(=O)c1ccco1)C(=O)NCCc1ccc(F)cc1 (centres undefined),0.567%
5,Cc1cc(C(=O)OC(C)C(=O)NC2CCCCC2C)c(C)o1 (centres undefined),16.2%
6,CC(=O)Nc1ccc(-c2csc(NC(=O)Nc3ccccc3)n2)cc1,-27.4%
7,Cc1ccc(S(=O)(=O)N2CCN(C(=O)Cc3sc(C)nc3-c3ccc(F)cc3)CC2)c(C)c1,-8.23%
8,CC(C)c1nc(-c2ccccn2)no1,-17.2%
9,NC(c1ccccc1)c1csc(NC(=O)Nc2cccc(C(F)(F)F)c2)n1 (centres undefined),75% (active)
10,Cc1cc(C(=O)Cn2cnc3cc([N+](=O)[O-])ccc3c2=O)c(C)n1CC1CCCO1 (centres undefined),0.959%
11,O=C(Oc1ccc(-c2nc(-c3ccccn3)no2)cc1)c1ccccc1,49.6% (active)
12,N/C(=N\OC(=O)Cc1ccc([N+](=O)[O-])cc1)c1ccccn1,64.7% (active)
13,COc1ccc(NS(=O)(=O)c2ccc(N3CCOCC3)c(NC(=O)/C=C/C(=O)O)c2)cc1,2.43%
14,COC(=O)Cc1c(-c2[nH]c3ccccc3c2CC(=O)OC)[nH]c2ccccc12,-13.2%
15,COc1cccc(NC(=O)CN(C)CC(=O)Nc2ccc3c(c2)CCC3)c1,8.15%
16,CC1CCCN(C(=O)c2cc(-c3ccco3)nc3ccccc23)C1 (centres undefined),-1.36%
17,COc1cc(C(=O)CCc2ccc3c(c2)OCO3)cc(OC)c1OC,1.79%
18,O=C(NCC1CCCO1)c1cc2c(s1)CCCC2 (centres undefined),-65.3%
19,Cc1ccc2c(c1)c1ncn(CCC3=CCCCC3)c(=O)c1n2C,-13.8%
20,CC(=O)c1c(C)[nH]c(C(=O)OCC(=O)Nc2c(C)n(C)n(-c3ccccc3)c2=O)c1C,6.04%
21,Cc1nnc2sc(-c3ccco3)nn12,4.37%
22,COCCCN(C(=O)CSCc1ccc(C)cc1)c1c(N)n(Cc2ccccc2)c(=O)[nH]c1=O,10%
23,Cc1cccc(-c2ccc(C3[C@@H]4CN(C(=O)Nc5ccc(C(F)(F)F)cc5)C[C@H]3N4)cc2)c1 (some centres undefined),55.5% (active)
24,CCC(C)N(C(=O)COC(=O)c1nc(Cl)ccc1Cl)C1CCS(=O)(=O)C1 (centres undefined),3.49%
25,Cc1ccc2cccc([N+](=O)[O-])c2n1,-0.702%
26,CCOc1ccc(S(=O)(=O)N2CCC(C(=O)OCc3ccc(OC)cc3)CC2)cc1,0.411%
27,O=C(c1cc(-c2ccco2)nc2ccccc12)N(Cc1nnc(-c2ccc(Cl)cc2)o1)C1CC1,50.6% (active)

row,Structure (SMILES),inhibition
1,COC(=O)CCNc1ccc2c(c1)OCCO2,49.8% (active)
2,CC(=O)c1cc(C#N)c(N2CCCCC2)nc1C,12.8%
3,O=C(NC1=CC(=O)c2ccccc2C1=O)c1ccccc1,97.7% (active)
4,CCN(Cc1ccccc1)S(=O)(=O)c1cc2c3c(c1)CCN3C(=O)CC2,12.8%
5,Cc1cc(C(=O)COC(=O)C2CC2)c(C)n1-c1ccc(F)cc1,79.9% (active)
6,Cc1ccc(S(=O)(=O)N(C)CC(=O)NCCc2c[nH]c3ccccc23)cc1,12.5%
7,CCN1CCN(c2ccc(S(=O)(=O)N3CCCCC3)cc2NC(=O)c2cccc(NC(C)=O)c2)CC1,1.54%
8,Cc1cccn2c(CNCC(C)Oc3cccnc3)c(C(=O)N3CCOCC3)nc12 (centres undefined),9.25%
9,CCOc1ccc(NC(=O)NNC(=O)c2ccc(Cl)cc2Cl)cc1,10.3%
10,O=C(Nc1ccc(Cl)cc1)Nc1nnc(/C=C/c2ccccc2)s1,-0.929%
11,COc1ccc2ccccc2c1CNc1nnnn1C,-1.14%
12,Cc1ccc(CNC(=O)COC(=O)C2CCC2)cc1,-4.82%
13,Cc1cc([N+](=O)[O-])nn1CC(=O)Nc1ccc(Cc2ccncc2)cc1,-4.38%
14,O=C(Nc1ccc2c(c1)OCCO2)c1ccncc1,-42.5%
15,O=C1COc2ccc(C(=O)COC(=O)c3ccccc3Cl)cc2N1,-59.8%
16,CCC(=O)N1[C@@H](CO)[C@@H](c2ccc(C3=CCCC3)cc2)C12CN(C(=O)COC)C2,-9.07% [at 25 µM]
17,OCCN1CCN(CCO)C1=S,4.32%
18,CC[C@H]1CN2CCc3cc(OC)c(OC)cc3[C@@H]2C[C@@H]1C[C@H]1NCCc2cc(OC)c(OC)cc21,89.6% (active)
19,CN1C(=O)c2cc(NS(=O)(=O)CC(F)(F)F)ccc2OC[C@H]2O[C@@H](CC(=O)NCc3ccc(Cl)c(Cl)c3)CC[C@@H]21,-2.48% [at 25 µM]
20,Cc1ccc(S(=O)(=O)N2CCN(C(=O)COC(=O)CNC(=O)c3ccc(C(C)(C)C)cc3)CC2)c(C)c1,-31.5%
21,CC(=O)Nc1cccc(C(=O)OCC(=O)c2ccc3c(c2)OCO3)c1,90.8% (active)
22,CN(C)CCCN(C(=O)c1ccc(S(=O)(=O)N2CCCCCC2)cc1)c1nc2cc3c(cc2s1)OCCO3,-0.778%
23,O=C(Cc1ccc(Cl)cc1)c1ccccc1,-54.5%
24,Cc1cccc(-n2c(=O)c3c(C)c(C)sc3n(CC(N)=O)c2=O)c1,0.549%
25,CCOC(=O)C(CC)/C(C)=N\NC(=O)c1cccc(C)c1 (centres undefined),-2.97%
26,CCOc1ccc(C(=O)CCN2CCOCC2)cc1,3.31%
27,O=C(Nc1ncccc1O)c1ccc(S(=O)(=O)N2CCCC2)cc1,-13.1%
